The panel holds about 83,000 compounds, 20% with a hit somewhere; the sample as a whole holds those more often.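 Results are percent growth after 48 hours of single-concentration exposure. 100 means growth as in untreated cells, lower positive values show inhibition; negative values down to -100 show cell death.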 Activity calls are given as the source filed them.
system: LOX IMVI melanoma; experiment: NCI-60 one-dose screen, 48 h (100 = growth as untreated, 0 = no growth, -100 = all killed); settings: 10 µM unless noted
Experimental: Growth inhibition of the LOX IMVI human tumor cell line is measured as a screen for anti-cancer activity. Cells are grown in 96 well plates and exposed to the test compound for 48 hours. Compounds are tested at a single concentration, which is 10^-5 M for most compounds. The reported endpoint is percent growth (GI% or GIPRCNT), where numbers from 0 - 100% represent growth inhibition, and numbers from -100% - 0 represent cell death. For example, a value of 40 represents 60% growth inhibition. A value of 0 means no net growth occurred over the course of the experiment. A value of -40 indicates 40% of cells at the beginning of the experiment died by the end of the experiment. A value of -100 means all cells are dead at the end of the experiment.
NCI-60 Human Tumor Cell Lines Screen was performed using the standard one-dose NCI protocol, which is described in more detail at https://dtp.cancer.gov/discovery_development/nci-60/default.htm.
Compounds with GIPRCNT values below 10 were considered active. Activity score was based on GIPRCNT using the following formula: […]
Score is 0 for GIPRCNT values of 100 or above, 50 for GIPRCNT values of 0, and 100 for GIPRCNT values of -100.

SMILES	growth
O=C(/C=C/CN1CCOCC1)Nc1cc2c(Nc3ccc(F)c(Cl)c3F)ncnc2cc1OCCOC(F)F	15.3% (inactive)
O=C(CN1CCN(c2cc3c(cc2F)c(=O)c(C(=O)O)cn3C2CC2)CC1)Nc1ccc(C(=O)/C=C/c2ccc(Cl)cc2)cc1	78.9% (inactive)
CCOC(=O)C(Cc1ccccc1)n1c(O)c(C=Nc2ccc(C(=O)OCCN(CC)CC)cc2)sc1=O (stereo not given)	93.7% (inactive)
Cc1nc(Nc2cccnc2)sc1C(=O)/C=C/c1ccc(F)cc1	8.41% (active)
COc1ccc(OC)c(NC(=O)c2cc(S(=O)(=O)N3CCc4ccccc43)ccc2OC)c1	94.7% (inactive)
CC[C@]1(O)C[C@@H]2CN(Cc3c([nH]c4ccccc34)[C@@](C(=O)OC)(c3cc4c(cc3OC)N(C)[C@H]3[C@@](O)(C(=O)OC)[C@H](OC(C)=O)[C@]5(CC)[C@@H]6C[C@@H]6CN6CC[C@]43[C@@H]65)C2)C1	19.1% (inactive)
COc1ccc(/C=C/C(=O)c2ccc(NC(=O)CN3CCN(c4cc5c(cc4F)c(=O)c(C(=O)O)cn5C4CC4)CC3)cc2)cc1	76.9% (inactive)
COc1ccc(C2NC3=C(CCCC3)C(C#N)(C#N)C2(C#N)C#N)cc1 (stereo not given)	91.8% (inactive)
COc1ccc(-c2nc3sccn3c2-c2ccnc(NCCNS(=O)(=O)c3ccc(C(F)(F)F)cc3)n2)cc1	2.4% (active)
O=P([O-])(O)OP(=O)([O-])O.[NH-][C@H]1CCCC[C@@H]1[NH-].[OH-].[OH-].[Pt+4]	102% (inactive)
Cn1c(C(N)=O)cc2c1-c1nc(NC3CCCCC3)ncc1CCC2	89.6% (inactive)
COc1ccc(NC(=S)/N=c2\oc3c(OC)cccc3cc2-c2cc3ccccc3[nH]2)cc1	76.8% (inactive)
COc1cc(Cn2c(SCCC(=O)Nc3ccc(F)cc3)nc3ccccc3c2=O)cc(OC)c1OC	90.9% (inactive)
CC(=O)Nc1nc(C(=O)N2N=C(C)/C(=C/c3cccs3)C2=O)cs1	98% (inactive)
Cc1ccc2nc(SCn3nnc4ccccc4c3=O)[nH]c2c1	100% (inactive)
Cc1sc(N=Nc2ccc(N(C)C)cc2)[n+]([O-])c1C	102% (inactive)
Nc1c(C(=O)Nc2ccccc2)sc2nc3c(cc12)CN(Cc1ccccc1)CC3	67% (inactive)
COC(=O)c1cc(-c2cccs2)c(C#N)c(N)c1C#N	99% (inactive)
COc1ccc(/C(=N\O)c2cc(OC)c(OC)c(OC)c2)c(OC)c1N	42.5% (inactive)
CCN(CC)P(=O)(N(CC)CC)N(CCCSC/C=C(\C)CC/C=C(\C)CCC=C(C)C)CCCN1CCN(C)CC1	81.3% (inactive)

SMILES	growth
O=S(=O)(O)CCl	86.8% (inactive)
O=c1[nH]c2ccccc2cc1-c1nnc(Cc2ccccc2)o1	35% (inactive)
O=C1CCCCC=C1C[N+](=O)[O-]	81.1% (inactive)
CCN1C(=O)N(CC)C2C1NN=c1s/c(=C\c3cccc(F)c3)c(=O)n12 (stereo not given)	24.4% (inactive)
CC(C)C[C@H](NC(=O)[C@H](Cc1ccccc1)n1ccc(N2CCCCC2)cc1=O)B(O)O	-72.1% (active)
COc1ccc(OC)c(C(=O)c2oc3ccc(Br)cc3c2N)c1	32.9% (inactive)
COc1cccc(/C=C/c2c(C(=O)O)cccc2[N+](=O)[O-])c1OC	99.2% (inactive)
NC(=O)c1cccc(N2Cc3ccccc3OC3=C2C(=O)c2c(O)ccc(O)c2C3=O)c1	-63.5% (active)
C=CCN=C1NC(=O)/C(=C/c2cc(C(C)(C)C)c(O)c(C(C)(C)C)c2)S1	70.8% (inactive)
O=c1oc2cc(OS(=O)(=O)c3ccccc3)c(Cl)cc2c2c1CCCCCC2	90.1% (inactive)
c1cncc(CNc2ccccc2-c2nnc(Nc3ccc4c(c3)OCCO4)o2)c1	27.1% (inactive)
CC/C=C\C/C=C\C[C@H](O)C/C=C1/C(=O)C=C[C@H]1C/C=C\CCC(=O)OC	-71.8% [8.25 µM] (active)
O=C(CNc1c(Cl)cccc1Cl)Nc1ccc(-c2nc3ccccc3s2)cc1	-49.3% (active)
COc1ccc(-c2nnc(COc3ccc(NC(=O)Nc4ccc(Cl)c(C(F)(F)F)c4)cc3F)o2)cc1	1.05% (active)
NC(N)=NC(N)=Nc1ccccc1-c1ccccc1	102% (inactive)
Clc1ccc2c(c1)NC1(CCSc3ccccc31)n1nccc1-2 (stereo not given)	92.3% (inactive)
O=C(CC(O)c1ccncc1)c1ccccc1 (stereo not given)	-38% (active)
O=C(Nc1ccc(Br)c(Cl)c1)c1cc(F)ccc1O	-61.4% (active)
O=C1OC(c2ccccc2)=N/C1=C\c1ccc([N+](=O)[O-])cc1	96.9% (inactive)
O=c1oc2c([nH]c3ccc4ccccc4c32)c2ccccc12	98.8% (inactive)

Source: PubChem BioAssay (NCI)
